These results are taken from PubChem BioAssay (EPA / NIEHS).

Inconclusive results are not listed. Activity calls are given as the source filed them. Rule for the calls, unless noted: active = hit-call score of the fitted dose curve at least 0.9, where 1 is the maximum; inactive = score below 0.9.

One experiment relates to TTR (gene 7276). Briefly: CCTE_GLTED_hTTR_0.5uM: CCTE's human Transthyretin (hTTR) Inhibition Assay, with 0.5uM TTR, Great Lakes Toxicology and Ecology Division (GLTED) Lab (AID 2284320). An outline of the steps:
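Probe (ANSA) displacement from 0.5 uM human transthyretin was followed by fluorescence (ex 380, em 475) after a 2 h incubation with chemical. Activity was scored as signal loss and fitted positively relative to DMSO.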

Experiment [1] is described as follows: CCTE_Mundy_HCI_iCellGluta_NOG_NeuronCount: CCTE's Neurite Outgrowth Assay in iCellGluta cells for Neuron Count, Mundy Lab (AID 2284340; active = hit-call score of the fitted dose curve at least 0.9, where 1 is the maximum;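 note: cells fixed about 48 h after compound addition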). The procedure, abridged:
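Neuron count read by automated high-content imaging of Hoechst 33342 and betaIII-tubulin/Alexa Fluor-488 labelling in human iPSC glutamatergic neurons. Activity fitted relative to DMSO.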

A short description of experiment [2]: Tanguay_ZF_120hpf_CRAN: Oregon State University Tanguay Lab 120 Hour Post-fertilization zebrafish Assay for Craniofacial Malformation (AID 2284397). The procedure, abridged: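 Scoring of craniofacial malformation as a binary endpoint was done at 120 hpf by brightfield microscopy and was not done in dead embryos. Exposure was static, starting at 6 hpf, in dechorionated wild-type embryos held singly at 28C with 0.64% DMSO final.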

A short description of experiment [3]: Tanguay_ZF_120hpf_AXIS: Oregon State University Tanguay Lab 120 Hour Post-fertilization zebrafish Assay for Axial Malformation (AID 2284398). An outline of the steps: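 Scoring was binary (present or absent) for body-axis defects, judged by brightfield imaging at 120 hpf in surviving larvae. Exposure was static at 28C from 6 hpf in chorion-free 5D wild-type embryos, with 0.64% DMSO vehicle.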

Experiment [4] is described as follows: Tanguay_ZF_120hpf_MORT: Oregon State University Tanguay Lab 120 Hour Post-fertilization zebrafish Assay for Mortality (AID 2284399). An outline of the steps: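 Mortality, recorded present/absent via brightfield imaging at 24 and 120 hpf, in 5D zebrafish embryos exposed statically from 6 hpf after pronase chorion removal. Exposure at 28C, 0.64% DMSO vehicle, DMSO baseline.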

Experiment [5] can be described thus: Tanguay_ZF_120hpf_EDEM: Oregon State University Tanguay Lab 120 Hour Post-fertilization zebrafish Assay for Edema Malformation (AID 2284400). An outline of the steps:
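Edema recorded as a binary endpoint under brightfield at 120 hpf, excluding embryos that died. Exposure was static, sealed, 28C, from 6 hpf in dechorionated wild-type larvae, final DMSO 0.64%, DMSO as baseline.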

A short description of experiment [6]: Tanguay_ZF_120hpf_BRN: Oregon State University Tanguay Lab 120 Hour Post-fertilization zebrafish Assay for Brain Region Malformation (AID 2284402). The procedure, abridged:
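Binary brightfield scoring of brain malformation at 120 hpf in 5D wild-type larvae, chorion removed with pronase at 4 hpf. Static exposure began at 6 hpf, 28C, sealed plates, DMSO 0.64% (vol/vol) as vehicle baseline.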

A short description of experiment [7]: Tanguay_ZF_120hpf_TCHR: Oregon State University Tanguay Lab 120 Hour Post-fertilization zebrafish Assay for Touch Responsive (AID 2284403). An outline of the steps: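 Binary touch-response calls are made at 120 hpf in 5D wild-type zebrafish larvae. These larvae were dechorionated with pronase and exposed singly from 6 hpf in sealed, dark plates at 28 °C with 0.64% DMSO final; dead embryos are excluded.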

Experiment [8] can be described thus: Tanguay_ZF_120hpf_ANY: Oregon State University Tanguay Lab 120 Hour Post-fertilization zebrafish Assay for Any Mortality and Malformation (AID 2284404). An outline of the steps: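 Dechorionated Tropical 5D wild-type embryos, one per well from 6 hpf, static exposure in sealed, dark plates at 28C until 120 hpf, 0.64% DMSO final. Brightfield scoring of mortality and malformations as binary presence/absence, pooling 13 morphology endpoints.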

Experiment [9] in a line: CCTE_Padilla_ZF_Score.Swim_bladder: CCTE's 144 Hour Post-fertilization zebrafish Assay Score for Swim Bladder Malformation, Padilla Lab (AID 2284408). An outline of the steps: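 Swim bladder inflation scored at 6 dpf by two blinded observers under a stereo microscope. Exposure ran from 6–8 hpf in sealed wells of 10% Hanks' at 26C, with rinsing at 5 dpf; DMSO served as baseline.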

The nature of experiment [10]: CCTE_Padilla_ZF_Score.Position: CCTE's 144 Hour Post-fertilization zebrafish Assay Score for Position, Padilla Lab (AID 2284409). The procedure, abridged: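 Wild-type zebrafish embryos (with chorions) exposed singly from 6–8 hpf in sealed wells of Hanks' solution at 26C, rinsed at 5 dpf. At 6 dpf, blinded assessors scored abnormal water-column position by brightfield stereomicroscopy, relative to DMSO.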

Experiment [11] can be described thus: CCTE_Padilla_ZF_Score.Living: CCTE's 144 Hour Post-fertilization zebrafish Assay Score for Viability, Padilla Lab (AID 2284410).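 Note: larval death at 6 dpf judged by absent heartbeat or coagulation.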 The procedure, abridged:
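Mortality at 6 dpf, judged as absent heartbeat or coagulation by two blinded observers, after sealed static exposure beginning at 6–8 hpf at 26C. Larvae were rinsed free of chemical at 5 dpf, and activity was fitted relative to DMSO.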

Experiment [12] can be described thus: CCTE_Padilla_ZF_Score.General: CCTE's 144 Hour Post-fertilization zebrafish Assay Score for General Malformation, Padilla Lab (AID 2284411). The procedure, abridged:
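Malformation, death and hatching were scored at 6 dpf by two blinded observers under a stereo microscope. Embryos were dosed singly from 6-8 hpf in sealed plates of 10% Hanks' at 26C and rinsed on 5 dpf; DMSO baseline.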

In the next experiment the test system is SERPINA7 (gene 6906). Briefly: CCTE_GLTED_hTBG: CCTE's human Thyroxine-binding Globulin (TBG) Inhibition Assay, Great Lakes Toxicology and Ecology Division (GLTED) Lab (AID 2284343; active = hit-call score of the fitted dose curve at least 0.9, where 1 is the maximum;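 note: active chemicals lower fluorescence versus DMSO baseline by displacing probe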). The procedure, abridged:
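Fluorescence (ex 380/em 475) reports ANSA displaced from human TBG after a 2 h incubation with test chemical, without cells. Loss of signal indicates displacement, with DMSO serving as baseline.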

The nature of experiment [13]: CCTE_Padilla_ZF_Score.Spine: CCTE's 144 Hour Post-fertilization zebrafish Assay Score for Spine Malformation, Padilla Lab (AID 2284407). The procedure, abridged:
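Spine malformation scored at 6 dpf by two independent blinded observers under stereomicroscope, after static sealed exposure from 6–8 hpf at 26C in Hanks' solution with rinse on 5 dpf. Positive-direction fit against DMSO control.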

Experiment [14] in a line: CCTE_Padilla_ZF_Score.Craniofacial: CCTE's 144 Hour Post-fertilization zebrafish Assay Score for Craniofacial Malformation, Padilla Lab (AID 2284405). An outline of the steps:
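Craniofacial defects were scored at 6 dpf by two blinded observers using stereomicroscopy. Exposure of wild-type embryos began at 6–8 hpf in sealed wells of 10% Hanks' solution at 26C, with chemical removed by rinsing at 5 dpf.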

With `O=C(O)CCC(F)(F)C(F)(F)C(F)(F)F`, the AC50 with TTR (gene 7276) is 17.6 µM (active). Besides, the result in [1], in experiment [2], in experiment [3], in experiment [4], in experiment [5] and in [6] was inactive. In addition, the result in experiment [7], in experiment [8], in experiment [9], in experiment [10], in experiment [11] and in experiment [12] was inactive.
As to `NC(=O)C(F)(F)C(F)(F)C(F)(F)C(F)(F)C(N)=O`, the AC50 with TTR (gene 7276) is 44.1 µM (active). The molecule was called inactive in experiment [1], in experiment [2], in [3], in [4], in experiment [5] and in experiment [6]. Besides, the molecule was classed as inactive in experiment [7], in [8], in experiment [9], in [10], in experiment [11] and in experiment [12].
In the case of `O=S(=O)(OCC(F)(F)F)C(F)(F)C(F)(F)C(F)(F)C(F)(F)F`, the AC50 in the experiment with TTR (gene 7276) was 1.4 µM (active); in experiment [9], 88.8 µM (active). Also, the result in [2], in experiment [3], in experiment [4], in experiment [5], in experiment [6] and in experiment [7] was inactive. Besides, the outcome in experiment [8], in [10], in [11] and in experiment [12] was inactive.
`CCc1cc(Cc2cc(CC)c(N)c(CC)c2)cc(CC)c1N`: the AC50 in the experiment with SERPINA7 (gene 6906) was 8.5 µM (active).
Consider `CN(C(=O)C(F)(F)C(F)(F)C(F)(F)F)[Si](C)(C)C`, for which the result in [2], in experiment [3], in [4], in experiment [5], in [6] and in experiment [7] was inactive. Moreover, the outcome in experiment [8], in experiment [13], in [9], in experiment [10], in [11] and in experiment [12] was inactive.
Turning to `CN1CN(C)CN(C)C1`, the molecule was classed as inactive in experiment [12].
`NCC(F)(F)C(F)(F)C(F)(F)C(F)(F)C(F)(F)C(F)(F)F`: the call in experiment [14], in [9], in experiment [10] and in experiment [11] was inactive. In [12], the half-maximal activity concentration (AC50) was 75.3 µM (active).
As to `NCC(F)(F)C(F)(F)C(F)(F)C(F)(F)C(F)(F)C(F)(F)C(F)(F)C(F)(F)F`, the molecule was called inactive in experiment [9], in experiment [10] and in experiment [12]. Also, the AC50 in [11] was 32.4 µM (active).
`OCCCCC(F)(F)C(F)(F)C(F)(F)C(F)(F)F`: the molecule was classed as inactive in experiment [1], in [2], in experiment [3], in experiment [4], in experiment [5] and in experiment [6]. Moreover, the outcome in experiment [7] and in experiment [8] was inactive. Also, the concentration at half-maximal activity (AC50) in experiment [9] is 30.6 µM (active); in experiment [10], 34.1 µM (active); in experiment [11], 88.8 µM (active); in experiment [12], 21 µM (active).
For `Nc1cc([N+](=O)[O-])cc(Cl)c1O`, the call in experiment [12] was inactive.
For the molecule `c1ccc(C[P+](c2ccccc2)(c2ccccc2)c2ccccc2)cc1`, the call in experiment [12] was inactive.
For the molecule `O=C(O)C(F)(F)C(F)(F)C(F)(F)C(=O)O`, the call in [2], in experiment [3], in experiment [4], in [5], in experiment [6] and in [7] was inactive. Also, the call in experiment [8], in experiment [9], in experiment [10], in [11] and in [12] was inactive.
On to `NC(=O)C(F)(F)C(F)(F)C(F)(F)F`, for which the outcome in experiment [2], in experiment [3], in [4], in experiment [5], in experiment [6] and in experiment [7] was inactive. In addition, the result in [8], in [9], in [10], in experiment [11] and in [12] was inactive.
As for `CCN(CC)c1ccc(C=O)cc1`, the call in experiment [12] was inactive.
In the case of `C=C(C)C(=O)OCC(F)(F)C(F)(F)C(F)(F)C(F)F`, the AC50 in the experiment with TTR (gene 7276) was 19 µM (active). The call in [9], in [10], in experiment [11] and in [12] was inactive.
On to `O=S(=O)(O)CCC(F)(F)C(F)(F)C(F)(F)C(F)(F)F`, for which the AC50 in the experiment on TTR (gene 7276) is 2.1 µM (active). Further, the result in experiment [2], in experiment [3], in experiment [4], in experiment [5], in experiment [6] and in [7] was inactive. The molecule was called inactive in experiment [8], in experiment [9], in experiment [10], in experiment [11] and in experiment [12].
Regarding `C[Si](Cl)(Cl)CCC(F)(F)C(F)(F)C(F)(F)C(F)(F)C(F)(F)C(F)(F)F`, the call in [2], in experiment [3], in experiment [4], in experiment [5], in [6] and in experiment [7] was inactive. In addition, the result in [8], in experiment [9], in experiment [10], in [11] and in experiment [12] was inactive.
